Our source for the max response values is PubChem BioAssay AID2314 (National Center for Advancing Translational Sciences (NCATS), 2010).

Screen size: about 300,000 compounds; about 37,000 (12%) were called active. Many of the other results were omitted from the sample, so actives are more common in it than they were. Values without a mark were called inactive. Cut-off read from the data, not from the text of the source: active = max response mostly above about 13% (no sharp cut-off); inactive = mostly below about 14%.

The nature of the test: Cycloheximide Counterscreen for Small Molecule Inhibitors of Shiga Toxin. Note: read at 38.3 µM for the half of the compounds with a filed dose; 0% is about no effect. The note with it: cell reporter, cycloheximide protein synthesis inhibition counterscreen; stronger effect = higher value. On the technique in general: The purpose of a counterscreen is to sort out artefacts and off-target activity.
For the molecule `CC(=O)Nc1ccccc1NC(=O)c1cc(C)cc(C)c1`, the max response was -1.4%.

As to `COc1cc(Br)c(-c2sc(Nc3ccccc3)n[n+]2-c2ccccc2)cc1OC`, the max response was 1.49%.

For the molecule `COc1ccccc1C1CCN(C(=S)Nc2ccc(Br)cc2)CC1`, the max response was 21.5% (active).

Regarding `O=C(c1cc(COc2c(F)cccc2F)on1)N1CCSCC1`, the max response was 54.8% (active).

In the case of `COc1ccccc1Oc1ccc(N/C=C2/CCCC2=O)cc1`, the max response is 15.4% (active).

In the case of `O=c1[nH]c(CN2CCOCC2)nc2scc(-c3ccccc3)c12`, the max response is 9.91%.

As to `O=C(/C=C/Nc1ccccc1OC(F)(F)F)C(F)(F)F`, the max response is -2.95%.

In the case of `O=C(C1CCCO1)N(Cc1ccccc1)c1ccccc1` (configuration not stated), the max response was -0.517%.

Turning to `O=C(/C=C/c1ccc2c(c1)OCO2)NCc1cn2cc(Cl)ccc2n1`, the max response is 2.11%.

Turning to `COc1ccc(CNC(=O)c2c[nH]c3c(OC)cc(OC)cc3c2=O)cc1`, the max response is 2.74%.

For the molecule `COc1ccccc1N1CCN(c2ncnc3sc(C)c(-c4ccccc4)c23)CC1`, the max response was 23.3%.

For `CCCNC(=O)CCc1c(C)nc2c(c(C)nn2-c2ccc(C)cc2)c1C`, the max response was -2.97%.

As to `CCOc1ccc(C(C(=O)NCCOC)N(CCOC)C(=O)CCC(=O)Nc2ccccn2)cc1` (configuration not stated), the max response is 1.47%.

Regarding `CCN(CC)CCNC(=O)CCCCCn1c(=O)[nH]c2cc(C(=O)OC)ccc2c1=O`, the max response is -5.11%.

Consider `Cc1ccc(S(=O)(=O)c2ccc(Oc3ccccc3)cc2)cc1`, for which the max response was -0.97%.

As to `Cc1ccc(CNC(=O)CCS(=O)(=O)c2ccc3c(c2)CC(C)N3C(=O)C2CC2)o1` (configuration not stated), the max response was 22.1% (active).

With `CCNC(=O)NC(=O)C(C)OC(=O)c1cc(S(=O)(=O)N2CCCCCC2)ccc1OC` (configuration not stated), the max response is 15.1%.

With `COc1ccccc1NC(=O)C1=C(C)Nc2nnnn2C1c1cccc(Br)c1` (configuration not stated), the max response was -5.64%.

On to `CCOc1ccc(NC(=O)CSc2nncn2C)cc1`, for which the max response is 3.07%.

For `CC(=O)Nc1ccc(CN2CCN(Cc3ccc(F)c(F)c3)C(CCO)C2)cc1` (configuration not stated), the max response was -0.733%.

As for `CC(C)C(=O)Nc1c(O)c2ccccc2[nH]c1=O`, the max response is -0.723%.

In the case of `COc1cc(NS(=O)(=O)c2ccc(NC(=S)NC(=O)c3ccccc3)cc2)nc(OC)n1`, the max response is -6%.
